# Experimental data published in PubChem BioAssay (Tox21).
# Results filed as inconclusive are left out. Where a call stands in place of a potency, no number is given. Some compounds were tested as several samples or in several runs, with calls that do not always agree. The source made the active and inactive calls. Unless noted, the call rests on the fitted dose curve; in most records, active means well fitted curve in the direction sought with a large enough effect in the repeat runs; inconclusive means weak or mixed curves; inactive means no such curve, though single readings can be large; an effect the other way counts as inactive or inconclusive.
# Assays:
# [1] = target: Thyrotropin receptor (Homo sapiens) (UniProt P16473); assay: qHTS assay to identify small molecule antagonists of the thyroid stimulating hormone receptor (TSHR) signaling pathway (AID 1259385; calls by dose curve; further: nearly all actives have a fitted effect of over 20% in size)
# Summary of the method: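 TSHR-HEK293 cells (800/well) plated 18 h, then compounds with Ro20-1724 and TSH at 1.5 ng/mL final, 30 min at room temperature. cAMP quantified by HTRF (cAMP-d2/anti-cAMP-cryptate, 1 h); 15 concentrations in triplicate.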
# [2] = qHTS assay to identify small molecule agonists of the estrogen receptor alpha (ER-alpha) signaling pathway in the presence of an antagonist - cell viability counter screen (AID 1259386);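 further: series mostly up to about 92 µM; cells exposed to compounds for 22 h at 37 °C before the viability read; nearly all actives have a fitted effect of over 30% in size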
# Summary of the method: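 Steps: 5-day stripped-FBS culture; seed and incubate 24hr; add ICI-182,780 (10.0nM final); pin 15-point compound titration; incubate 22hr at 37C; add CellTiter-Fluor at 21hr; read fluorescence.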
# [3] = target: Progesterone receptor (Homo sapiens) (UniProt P06401); assay: qHTS assay to identify small molecule agonists of the progesterone receptor (PR) signaling pathway (AID 1346784; calls by dose curve; further: nearly all actives have a fitted effect of over 30% in size; further: potency means the concentration at half of the fitted maximal effect)
# Summary of the method: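 PR-UAS-bla HEK 293T cells carrying a UAS-driven beta-lactamase reporter were seeded in medium with 2% charcoal-stripped FBS, preincubated 6 hr at 37C, then exposed to compounds in DMSO for 16 hr; agonism was read by LiveBLAzer B/G FRET fluorescence.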
# [4] = target: Progesterone receptor (Homo sapiens) (UniProt P06401); assay: qHTS assay to identify small molecule antagonists of the progesterone receptor (PR) signaling pathway (AID 1346795; active means well fitted inhibition curve with a large enough effect in the signal ratio in the repeat runs, not every such curve was filed as active; the % refers to the signal ratio)
# Summary of the method: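 PR-UAS-bla HEK293T cells carrying a UAS-driven beta-lactamase reporter were plated in medium with 2% charcoal-stripped FBS and rested 6 hr at 37C. Compounds were added with 1 nM R5020 (final) for 16 hr, then FRET substrate loaded 2 hr at room temperature.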
# [5] = qHTS assay to identify small molecule antagonists of the progesterone receptor (PR) signaling pathway - cell viability counter screen (AID 1346798); further: series mostly up to about 92 µM; nearly all actives have a fitted effect of over 50% in size
# Summary of the method: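 PR-UAS-bla HEK293T cells in medium with 2% charcoal-stripped FBS were treated with compounds plus R5020 for 16 hr at 37C. Cell viability was then read by CellTiter-Glo luminescence after 30 min at room temperature in the same wells.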
# [6] = qHTS assay to identify small molecule antagonists of the TGF-beta/Smad signaling pathway - cell viability counter screen (AID 1346824); further: nearly all actives have a fitted effect of over 50% in size
# Summary of the method: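 SBE-bla HEK 293T cells, incubated overnight, then compound plus 0.25 ng/mL TGF-beta1 (stock added) for 5 hr at 37 C. Viability was read in the same wells by CellTiter-Glo luminescence after 30 min at room temperature.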
# [7] = qHTS assay to identify small molecule agonists of the TGF-beta/Smad signaling pathway - cell viability counter screen (AID 1346829); further: top concentration of the series differs between compounds; nearly all actives have a fitted effect of over 45% in size
# Summary of the method: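 Cytotoxicity counter screen: CellTiter-Glo luminescence (30 min, room temperature) measured in the SBE-bla HEK 293T reporter wells after 5 hr compound treatment at 37 C and the 2 hr substrate step.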
# [8] = qHTS assay to identify small molecule agonists of the TGF-beta/Smad signaling pathway (AID 1346859; active means well fitted activation curve with a large enough effect in the signal ratio in the repeat runs, not every such curve was filed as active; the % refers to the signal ratio; further: series mostly up to about 77 µM)
# Summary of the method: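 HEK 293T cells stably carrying a beta-lactamase reporter driven by the Smad binding element were seeded overnight, exposed to DMSO-dissolved compounds for 5 hr at 37 C, 5% CO2, then loaded with FRET substrate for 2 hr at room temperature.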
# [9] = target: Thyrotropin-releasing hormone receptor (Homo sapiens) (UniProt P34981); assay: qHTS assay to identify small molecule antagonists of the thyrotropin-releasing hormone receptor (TRHR) signaling pathway (AID 1346877; active means well fitted inhibition curve with a large enough effect in the repeat runs, not every such curve was filed as active; further: series mostly up to about 51 µM)
# Summary of the method: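 Human TRHR in HEK293 cells; inhibition of the intracellular calcium rise triggered by 1 nM TRH was followed by fluorescence over 3 min. Compounds were run at 15 concentrations, three replicates each.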
# [10] = target: Thyrotropin-releasing hormone receptor (Homo sapiens) (UniProt P34981); assay: qHTS assay to identify small molecule agonists of the thyrotropin-releasing hormone receptor (TRHR) signaling pathway (AID 1346891; calls by dose curve; further: series mostly up to about 58 µM)
# Summary of the method: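 TRHR-expressing HEK293 cells were plated 18 h at 37 °C/5% CO2, loaded with calcium dye 2 h at 37 °C, then given compound in DMSO; fluorescence was read kinetically for 3 min at 1 s intervals.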
# [11] = Human pregnane X receptor (PXR) small molecule agonists, qHTS cell viability counter screen (AID 1346977); further: nearly all actives have a fitted effect of over 50% in size
# Summary of the method: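 PXR-Luc HepG2 cells in medium with 5% charcoal-stripped FBS were pre-incubated 5hr, then exposed to compounds for 24hr at 37C. Viability was read in the same wells by CellTiter-Fluor fluorescence, reagent added after 23hr with a 1hr incubation.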
# [12] = Caspase-3/7 induction in HepG2 cells by small molecules, qHTS assay (AID 1346978); further: nearly all actives have a fitted effect of over 15% in size
# Summary of the method: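 Wild-type HepG2 cells, 2,000/well, settled 5 hr at 37 C and 5% CO2, then compound-treated for 17 hr; caspase-3/7 activity read by luminescent Caspase-Glo 3/7 after 30 min at room temperature.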
# [13] = Caspase-3/7 induction in CHO-K1 cells by small molecules, qHTS cell viability counter screen (AID 1346979); further: nearly all actives have a fitted effect of over 35% in size
# Summary of the method: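 Wild-type CHO-K1 cells were seeded at 1,500 per well, rested 5hr at 37 C, then exposed to compounds in DMSO. After 16hr, CellTiter-Fluor reagent was added and fluorescence read 1hr later as the viability measure.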
# [14] = Caspase-3/7 induction in CHO-K1 cells by small molecules, qHTS assay (AID 1346980); further: nearly all actives have a fitted effect of over 15% in size
# Summary of the method: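 Wild-type CHO-K1 cells exposed to compounds for 17hr at 37 C, 5% CO2. Caspase-3/7 activity then measured by Caspase-Glo 3/7 luminescence after 30min at room temperature.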
# [15] = Caspase-3/7 induction in HepG2 cells by small molecules, qHTS cell viability counter screen (AID 1346981); further: series mostly up to about 92 µM; nearly all actives have a fitted effect of over 30% in size
# Summary of the method: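 The parent HepG2 line is plated at 2,000 cells per well and rested 5 hr before compound pinning from DMSO stocks. Following a 16-hr treatment at 37 C, a fluorogenic live-cell substrate (CellTiter-Fluor) reports viability after 1 hr.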
# [16] = target: Nuclear receptor subfamily 1 group I member 2 (Homo sapiens) (UniProt O75469); assay: Human pregnane X receptor (PXR) small molecule agonists, qHTS assay (AID 1346982); further: nearly all actives have a fitted effect of over 35% in size; further: potency means the concentration at half of the fitted maximal effect
# Summary of the method: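 After plating in 5% charcoal-stripped FBS and a 5 hr rest, PXR-Luc HepG2 cells received compounds in DMSO. Following 24 hr at 37 C, ONE-Glo was added and light output read.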
# [17] = target: Nuclear receptor subfamily 1 group I member 2 (Rattus norvegicus) (UniProt Q9R1A7); assay: Rat pregnane X receptor (rPXR) activation by small molecules, qHTS assay (AID 1346983); settings: rPXR luciferase reporter cells, One-Glo luminescence, 24 h; stronger effect = higher value; further: nearly all actives have a fitted effect of over 20% in size
# Summary of the method: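 Cell-based rPXR activation assay: rPXR cells, 2,000 per well, rested 5hr at 37 C, then exposed to compounds in DMSO for 24 hr at 37 C. Luciferase activity read by One-Glo luminescence after 30 min at room temperature.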
# [18] = target: Nuclear receptor subfamily 1 group I member 2 (Homo sapiens) (UniProt O75469); assay: CYP3A4 induction through human pregnane X receptor (PXR) by small molecules, qHTS assay (AID 1346984); further: nearly all actives have a fitted effect of over 40% in size
# Summary of the method: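 Human PXR activation is tracked via CYP3A4 promoter-luciferase in DPX-2 (HepG2) cells. Compounds treat cells for 24hr at 37C, and luminescence is read after One-Glo.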
# [19] = target: Nuclear receptor subfamily 1 group I member 2 (Homo sapiens) (UniProt O75469); assay: Human pregnane X receptor (PXR) activation by small molecules, qHTS assay (AID 1346985); further: nearly all actives have a fitted effect of over 40% in size
# Summary of the method: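 DPX-2 cells (HepG2 co-transfected with a PXR response element and a CYP3A4-promoter luciferase construct) were seeded at 2,000 per well, rested 5 hr at 37C, then exposed to DMSO-dissolved compounds for 24 hr. Activation was read as luciferase luminescence.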
# [20] = qHTS assay to identify small molecule agonists of the progesterone receptor (PR) signaling pathway - cell viability counter screen (AID 1346799; calls by dose curve; further: nearly all actives have a fitted effect of over 45% in size)
# Summary of the method: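 PR-UAS-bla HEK293T cells, 3,000 per well in medium with 2% charcoal-stripped FBS, were preincubated 6 hr at 37C, then exposed to compounds for 16 hr; viability was read as CellTiter-Glo luminescence after 30 min at room temperature.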
# Thyrotropin receptor (Homo sapiens), sequence (P16473 whole entry, looked up): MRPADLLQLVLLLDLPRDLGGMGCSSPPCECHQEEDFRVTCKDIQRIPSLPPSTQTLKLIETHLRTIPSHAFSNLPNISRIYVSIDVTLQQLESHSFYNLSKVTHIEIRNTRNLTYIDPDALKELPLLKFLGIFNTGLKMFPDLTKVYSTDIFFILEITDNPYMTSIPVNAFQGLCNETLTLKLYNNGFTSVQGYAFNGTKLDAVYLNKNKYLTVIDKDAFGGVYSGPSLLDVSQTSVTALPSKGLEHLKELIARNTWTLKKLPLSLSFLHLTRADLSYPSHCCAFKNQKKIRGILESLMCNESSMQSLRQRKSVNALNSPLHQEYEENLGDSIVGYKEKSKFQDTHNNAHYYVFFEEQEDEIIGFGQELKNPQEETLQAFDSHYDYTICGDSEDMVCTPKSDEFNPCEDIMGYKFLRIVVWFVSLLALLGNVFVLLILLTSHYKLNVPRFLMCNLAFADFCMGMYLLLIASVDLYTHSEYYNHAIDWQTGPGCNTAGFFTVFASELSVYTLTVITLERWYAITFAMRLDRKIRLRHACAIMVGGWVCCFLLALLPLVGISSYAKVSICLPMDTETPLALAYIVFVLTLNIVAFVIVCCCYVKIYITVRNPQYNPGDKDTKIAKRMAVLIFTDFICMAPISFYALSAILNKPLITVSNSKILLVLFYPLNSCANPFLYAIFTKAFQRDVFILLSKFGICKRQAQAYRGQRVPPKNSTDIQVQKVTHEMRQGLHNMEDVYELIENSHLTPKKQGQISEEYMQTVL
# Thyrotropin-releasing hormone receptor (Homo sapiens), sequence (P34981 whole entry, looked up): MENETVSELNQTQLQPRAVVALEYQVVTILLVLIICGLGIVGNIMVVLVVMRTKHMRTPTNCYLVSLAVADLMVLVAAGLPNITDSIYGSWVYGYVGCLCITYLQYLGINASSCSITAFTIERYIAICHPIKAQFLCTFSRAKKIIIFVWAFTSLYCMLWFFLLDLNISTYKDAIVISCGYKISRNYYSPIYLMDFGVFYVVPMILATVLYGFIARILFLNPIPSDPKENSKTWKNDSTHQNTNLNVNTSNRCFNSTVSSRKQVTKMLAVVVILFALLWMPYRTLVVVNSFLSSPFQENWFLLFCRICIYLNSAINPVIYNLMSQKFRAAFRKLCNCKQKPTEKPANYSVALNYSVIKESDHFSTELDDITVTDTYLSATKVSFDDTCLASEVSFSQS
# Progesterone receptor (Homo sapiens), sequence (P06401 whole entry, looked up): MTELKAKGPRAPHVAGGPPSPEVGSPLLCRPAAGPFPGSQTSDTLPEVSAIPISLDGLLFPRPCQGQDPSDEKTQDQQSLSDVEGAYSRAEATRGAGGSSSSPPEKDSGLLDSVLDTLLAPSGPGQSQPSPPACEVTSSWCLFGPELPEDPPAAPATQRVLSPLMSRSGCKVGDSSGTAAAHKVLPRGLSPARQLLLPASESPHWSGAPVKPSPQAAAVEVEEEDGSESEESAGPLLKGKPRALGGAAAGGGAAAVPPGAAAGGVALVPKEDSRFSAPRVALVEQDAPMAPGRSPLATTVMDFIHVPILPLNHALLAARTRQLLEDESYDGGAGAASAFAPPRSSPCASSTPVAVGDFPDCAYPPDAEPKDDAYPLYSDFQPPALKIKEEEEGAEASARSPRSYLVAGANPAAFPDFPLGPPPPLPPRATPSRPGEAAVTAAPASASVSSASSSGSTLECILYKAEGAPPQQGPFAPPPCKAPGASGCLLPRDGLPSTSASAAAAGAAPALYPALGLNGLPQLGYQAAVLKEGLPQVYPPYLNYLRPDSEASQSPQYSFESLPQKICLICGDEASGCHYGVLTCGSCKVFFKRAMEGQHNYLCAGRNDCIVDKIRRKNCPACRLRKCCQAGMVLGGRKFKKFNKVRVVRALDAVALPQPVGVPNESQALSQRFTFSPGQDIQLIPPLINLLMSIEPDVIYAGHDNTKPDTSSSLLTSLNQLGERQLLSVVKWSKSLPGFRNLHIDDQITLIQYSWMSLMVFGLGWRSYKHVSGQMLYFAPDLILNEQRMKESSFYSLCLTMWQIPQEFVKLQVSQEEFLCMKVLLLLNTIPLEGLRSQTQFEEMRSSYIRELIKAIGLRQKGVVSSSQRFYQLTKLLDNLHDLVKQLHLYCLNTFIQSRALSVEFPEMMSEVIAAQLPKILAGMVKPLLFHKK
# Nuclear receptor subfamily 1 group I member 2 (Rattus norvegicus), sequence (Q9R1A7 whole entry, looked up): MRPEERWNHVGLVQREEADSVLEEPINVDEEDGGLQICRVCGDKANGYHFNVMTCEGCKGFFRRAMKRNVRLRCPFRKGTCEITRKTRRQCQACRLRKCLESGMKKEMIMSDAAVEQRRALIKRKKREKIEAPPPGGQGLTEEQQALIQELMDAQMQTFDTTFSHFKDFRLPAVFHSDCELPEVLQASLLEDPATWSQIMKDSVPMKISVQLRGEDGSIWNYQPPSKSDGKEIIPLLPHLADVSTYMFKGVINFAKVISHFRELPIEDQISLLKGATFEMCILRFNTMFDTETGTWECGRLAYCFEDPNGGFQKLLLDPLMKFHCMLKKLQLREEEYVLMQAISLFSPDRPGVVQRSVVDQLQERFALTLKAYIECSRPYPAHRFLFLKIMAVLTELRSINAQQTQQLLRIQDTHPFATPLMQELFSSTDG
# Nuclear receptor subfamily 1 group I member 2 (Homo sapiens), sequence (O75469 whole entry, looked up): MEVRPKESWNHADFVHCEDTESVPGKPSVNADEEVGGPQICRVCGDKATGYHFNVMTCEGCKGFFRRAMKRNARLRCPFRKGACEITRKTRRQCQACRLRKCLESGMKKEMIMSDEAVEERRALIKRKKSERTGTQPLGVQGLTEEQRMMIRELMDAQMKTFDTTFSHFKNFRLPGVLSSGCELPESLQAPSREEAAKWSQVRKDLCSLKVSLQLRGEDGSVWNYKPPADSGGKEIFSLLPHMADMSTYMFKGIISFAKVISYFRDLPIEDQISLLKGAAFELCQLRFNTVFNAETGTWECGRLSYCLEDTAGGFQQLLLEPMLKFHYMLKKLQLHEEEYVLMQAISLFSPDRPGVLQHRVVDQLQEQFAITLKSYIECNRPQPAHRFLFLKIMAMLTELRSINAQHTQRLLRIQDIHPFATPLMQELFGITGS
SMILES,outcome [1],Potency [2],Potency [3],Potency [4],Potency [5],outcome [6],Potency [7],outcome [8],Potency [9],outcome [10],Potency [11],outcome [12],Potency [13],outcome [14],Potency [15],Potency [16],max activation [17],Potency [18],Potency [19],Potency [20]
C=C(C)[C@H]1CN[C@H](C(=O)O)[C@H]1CC(=O)O,inactive,inactive,inactive,inactive,inactive,inactive,inactive,inactive,inactive,inactive,inactive,inactive,inactive,inactive,inactive,inactive,-1.12% (inactive),inactive,inactive,–
CC(C)(O)C(Cl)(Cl)Cl,inactive,inactive,inactive,inactive,inactive,inactive,inactive,inactive,–,–,inactive,inactive,–,inactive,inactive,–,-2.13% (inactive),inactive,inactive,–
CS(=O)(=O)c1ccc(C(=O)C2C(=O)CCCC2=O)c(Cl)c1COCC(F)(F)F,inactive,inactive,inactive,inactive,inactive,inactive,inactive,inactive,inactive,inactive,inactive,inactive,inactive,inactive,inactive,inactive,–,–,–,–
O=C(O)c1c(Cl)ccc2cc(Cl)cnc12,inactive,inactive,inactive,inactive,inactive,inactive,–,inactive,inactive,inactive,inactive,inactive,inactive,inactive,inactive,inactive,–,–,–,–
CCOC(=O)CC(SP(=S)(OC)OC)C(=O)OCC (stereo unspecified),inactive,inactive,1.37 µM (active) and inactive,inactive,inactive,inactive,inactive,inactive,inactive,inactive,inactive,inactive,–,–,inactive,12.2 µM (active) and inactive,0.377% (inactive),inactive,inactive,–
CCN(CC)CCOC(=O)C(O)(c1ccccc1)c1ccccc1,inactive,inactive,inactive,inactive,–,inactive,inactive,inactive,inactive,inactive,inactive,inactive,inactive,inactive,inactive,inactive,-2.47% (inactive),inactive,inactive,–
COP(=O)(OC)O/C(C)=C/C(=O)N(C)C,inactive,inactive,inactive,inactive,inactive,inactive,inactive,inactive,inactive,inactive,inactive,inactive,inactive,inactive,inactive,inactive,–,–,–,–
COC(=O)[C@@H](N)CCCN/C(N)=N/[N+](=O)[O-],inactive,inactive,inactive,inactive,–,inactive,inactive,inactive,inactive,inactive,inactive,inactive,inactive,–,inactive,–,0.511% (inactive),–,–,inactive
CCN(CCO)CCO,inactive,inactive,inactive,inactive,inactive,inactive,inactive,inactive,inactive,inactive,inactive,inactive,–,inactive,inactive,–,–,–,–,–
ClCCCCCCCl,inactive,inactive,inactive,inactive,–,inactive,inactive,inactive,inactive,inactive,inactive,inactive,inactive,inactive,inactive,inactive,–,–,–,–
ClCCN1CCCC1,inactive,inactive,inactive,inactive,inactive,inactive,–,inactive,–,–,inactive,inactive,–,inactive,inactive,–,–,–,–,–
CC[C@@H](CO)NC(=O)[C@@H]1C=C2c3cccc4[nH]cc(c34)C[C@H]2N(C)C1,inactive,inactive,inactive,inactive,inactive,inactive,inactive,inactive,inactive,inactive,inactive,inactive,inactive,inactive,inactive,inactive,–,–,–,–
CCCCCCC1CCOC1=O (stereo unspecified),inactive,inactive,inactive,inactive,inactive,inactive,inactive,inactive,inactive,inactive,inactive,inactive,inactive,–,inactive,inactive,–,–,–,–
CC(O)CCl (stereo unspecified),inactive,inactive,inactive,–,inactive,inactive,inactive,inactive,–,–,inactive,inactive,inactive,inactive,inactive,inactive,–,–,–,inactive
